# Where a name gives a salt, the structure may show the parent alone.
# Tested on: U2932 TK216-resistant clone 2
# Assay: cell proliferation relative to vehicle (% of vehicle); higher = less growth inhibition
# Conditions: 500 nM; 72 h
# In short: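 A library of 348 targeted inhibitors was screened against the ABC-DLBCL cell line U2932, using parental cells and two clones made resistant to an ETS-targeting agent through repeated exposure over almost a year. The cells were cultured at 37°C and 5% CO2 in medium containing 10% FBS and treated at 500 nM or 50 nM for 72 h, after which MTT was added for 4 h, stopped with 25% SDS, and absorbance was read on a Cytation 3. Proliferation is given as the percentage of proliferating cells relative to the vehicle, DMSO.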
row,Compound,cell proliferation
1,CCC(C)(C)C(=O)O[C@H]1C[C@@H](C)C=C2C=C[C@H](C)[C@H](CC[C@@H]3C[C@@H](O)CC(=O)O3)[C@H]21 [Simvastatin],88.7
2,Cc1cc(CS(=O)(=O)c2ccccc2)cc(OCc2ccc(CN3CCC[C@@H]3CO)cc2)c1,90.6
3,Cn1c(Nc2ccc(C(F)(F)F)cc2)nc2cc(Oc3ccnc(-c4ncc(C(F)(F)F)[nH]4)c3)ccc21,80.7
4,"CC[C@H](Nc1ncnc2[nH]cnc12)c1nc2cccc(F)c2c(=O)n1-c1ccccc1 [CAL-101 (Idelalisib, GS-1101)]",109
5,"COc1cc(F)c(F)c(Nc2ccc(I)cc2F)c1NS(=O)(=O)C1(C[C@H](O)CO)CC1 [Refametinib (RDEA119, Bay 86-9766)]",92.6
6,CC(=O)Nc1cccc(-n2c(=O)n(C3CC3)c(=O)c3c(Nc4ccc(I)cc4F)n(C)c(=O)c(C)c32)c1,105
7,O=C(O)CCNc1cc(N2CCc3ccccc3CC2)nc(-c2ccccn2)n1,100
8,C[C@@H]1CCN(C(=O)CC#N)C[C@@H]1N(C)c1ncnc2[nH]ccc12,104
9,COc1ccc(-c2ccc3ncc4c(c3c2)n(-c2ccc(N3CCNCC3)c(C(F)(F)F)c2)c(=O)n4C)cn1,-0.777
10,Clc1ccc(C2(c3ccc(-c4cn[nH]c4)cc3)CCNCC2)cc1,48.2
11,O=C(CCCCCCNC(=O)c1cnc(N(c2ccccc2)c2ccccc2)nc1)NO [Rocilinostat (ACY-1215)],104
12,CCCCCCCCCCCC1=C(O)C(=O)C=C(O)C1=O [Embelin],98.8
13,COc1cc2ncnc(Oc3ccc(CC(=O)Nc4cnn(C(C)C)c4)cc3)c2cc1OC,104
14,C[C@H](NC(=O)/C(C#N)=C/c1cccc(Br)n1)c1ccccc1,111
15,CO[C@H]1C[C@@H]2CC[C@@H](C)[C@@](O)(O2)C(=O)C(=O)N2CCCC[C@H]2C(=O)O[C@H]([C@H](C)C[C@@H]2CC[C@@H](OC(=O)C(C)(CO)CO)[C@H](OC)C2)CC(=O)[C@H](C)/C=C(\C)[C@@H](O)[C@@H](OC)C(=O)[C@H](C)C[C@H](C)/C=C/C=C/C=C/1C,64.8
16,CNC(=O)c1ccccc1Sc1ccc2c(/C=C/c3ccccn3)n[nH]c2c1 [Axitinib],92.8
17,CCOC(=O)c1[nH]c2cc(Cl)ccc2c1C(C(=O)NC(C)(C)C)N(C=O)Cc1ccc(Cl)cc1 (stereo not drawn),92.2
18,O=C(NC[C@H](O)CO)c1ccncc1Nc1ccc(I)cc1F,88.5
19,NC(=O)c1cccc2cn(-c3ccc([C@@H]4CCCNC4)cc3)nc12 [MK-4827(Niraparib) tosylate],91.7
20,CC(C)N(CCCNC(=O)Nc1ccc(C(C)(C)C)cc1)C[C@H]1O[C@@H](n2cc(Br)c3c(N)ncnc32)[C@H](O)[C@@H]1O,100
21,O=C(O)CC[C@H]1CC[C@@](c2cc(F)ccc2F)(S(=O)(=O)c2ccc(Cl)cc2)CC1,109
22,Clc1ccc(Nc2nnc(Cc3ccncc3)c3ccccc23)cc1 [Vatalanib (PTK787) 2HCl],99.8
23,C=CCc1ccc(O)c(-c2ccc(O)c(CC=C)c2)c1 [Honokiol],111
24,O=C(O)C(=O)O.[NH-][C@@H]1CCCC[C@H]1[NH-].[Pt+2] [Oxaliplatin],99
25,CN1CCC(CNc2ccc3ncc(-c4cccc(OC(F)(F)F)c4)n3n2)CC1 [SGI-1776 free base],86.7
26,O=c1ncccn1[C@@H]1O[C@H](CO)[C@@H](O)[C@H]1O [Zebularine],95.5
27,COc1cc(Nc2ncc(F)c(Nc3ccc4c(n3)N(COP(=O)(O)O)C(=O)C(C)(C)O4)n2)cc(OC)c1OC [Fostamatinib (R788)],92.8
28,Oc1cccc(-c2nc(N3CCOCC3)c3oc4ncccc4c3n2)c1,45.4

# — the supplement of paper PMC13172266
